# High-throughput results deposited in PubChem by National Center for Advancing Translational Sciences (NCATS).
# In the library only some 8.8% were active in any assay of this set; here they are far more common.
# HttQ103 aggreg – inhibitors of mutant huntingtin aggregate formation in PC12 cells; PC12 HttQ103-GFP aggregates, Acumen cytometry, 40 h; Potency, µM (top dose mostly 46.1 µM), for inactives: at the top dose activity change, negative = inhibition, actives largely listed as inhibitors; actives 1.1% (n = 220,000); AID 1688; further: on the % scale 0 is the no-effect control and ±100 the full control effect; nearly all actives have a fitted effect of over 60% in size
#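 Aggregate formation scored by laser-scanning cytometer (488 excitation, 500–530 emission) in lysed PC12 cells expressing Q103-GFP after 100 nM tebufenozide induction; library tested in dose series, with ATPLite reagent added in the multiplex.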
# HPGD block – inhibitors of human 15-hydroxyprostaglandin dehydrogenase (HPGD). Potency, µM, without a hit: at the highest dose activity change, negative = inhibition, usual class: inhibitors. purified HPGD, NADH fluorescence kinetic, PGE2 substrate. P15428. actives 4.3% (n = 150,000); active means well fitted inhibition curve with a large enough effect, not every such curve was filed as active; inconclusive means small, poorly fitted or top-dose-only effect, or another doubt; inactive means no such curve, though single readings can be large or run the other way; further: on the % scale 0 is the no-effect control and ±100 the full control effect
# Target sequence (P15428 whole entry, looked up): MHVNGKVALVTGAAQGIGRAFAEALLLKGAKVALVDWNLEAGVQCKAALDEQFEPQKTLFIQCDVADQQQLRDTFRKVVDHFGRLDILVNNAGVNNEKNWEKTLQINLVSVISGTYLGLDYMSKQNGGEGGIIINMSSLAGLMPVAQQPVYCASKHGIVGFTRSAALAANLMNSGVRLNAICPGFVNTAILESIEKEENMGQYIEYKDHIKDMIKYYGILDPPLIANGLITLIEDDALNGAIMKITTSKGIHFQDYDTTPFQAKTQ
#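 20 nM HPGD preincubated 15 min at room temperature with compound in 50 mM Tris-HCl pH 8, 0.01% Tween 20. Started with 1 mM NAD+ and 30 uM prostaglandin E2; NADH fluorescence (360/450 nm) read 5 times over 30-s intervals, last minus first.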
# ALDH1A1 inh – inhibitors of human aldehyde dehydrogenase 1A1 | P00352 | Purified ALDH1A1, NADH fluorescence, propionaldehyde substrate | Potency, µM (highest dose often 75.3 µM), for the others: at the top dose activity, negative = inhibition, usual class: inhibitors | actives 7.3% (n = 220,000); active means well fitted inhibition curve with a large enough effect, not every such curve was filed as active; inconclusive means small, poorly fitted or top-dose-only effect, or another doubt; inactive means no such curve, though single readings can be large or run the other way;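 further: plate controls were no enzyme wells and a reference inhibitor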
# Target sequence (P00352 whole entry, looked up): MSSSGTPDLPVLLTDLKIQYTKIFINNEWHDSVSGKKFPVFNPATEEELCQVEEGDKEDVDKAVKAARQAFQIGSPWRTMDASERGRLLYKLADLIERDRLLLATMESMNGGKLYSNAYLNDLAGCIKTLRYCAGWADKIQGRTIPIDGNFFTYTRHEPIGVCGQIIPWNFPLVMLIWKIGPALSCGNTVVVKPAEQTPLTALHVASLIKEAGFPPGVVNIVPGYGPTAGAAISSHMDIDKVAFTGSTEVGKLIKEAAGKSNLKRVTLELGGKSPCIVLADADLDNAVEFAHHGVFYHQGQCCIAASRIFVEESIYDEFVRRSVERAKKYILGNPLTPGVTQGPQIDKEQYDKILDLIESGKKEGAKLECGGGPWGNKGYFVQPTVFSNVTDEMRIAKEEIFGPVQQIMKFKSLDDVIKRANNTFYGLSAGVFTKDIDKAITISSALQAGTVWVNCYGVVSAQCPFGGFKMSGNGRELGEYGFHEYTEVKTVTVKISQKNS
# HTT cytoprotect – protects HTT-Q103 PC12 cells, measured by ATP; actives 0.14% (n = 230,000); AID 1471; PC12 HTT-Q103 induced, cytoprotection, ATP luminescence, 40 h; Potency, µM (series often up to 56.4 µM), for the others: cytoprotection (ATP increase), actives largely listed as activators; further: % of control where 0% means no effect; nearly all actives have a fitted effect of over 45% in size
#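 ATP quantification (ATPlite) reports survival of PC12 cells in which tebufenozide, 100 nM final, switches on Htt exon 1 with 103 glutamines linked to GFP; compounds are titrated.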
# LMNA splice mod – LMNA splicing modulation. HeLa LMNA splicing GFP/RFP minigene ratio, 48 h. Potency, µM (titrated, usually from 46.1 µM), inactives show at the highest dose ratio change, negative = inhibition, most hits filed as inhibitors. actives 0.01% (n = 200,000). AID 1487; active means well fitted inhibition curve with a large enough effect in the signal ratio, with a control signal flat, not every such curve was filed as active; inconclusive means small, poorly fitted or top-dose-only effect, or effect the other way, or a change in a side signal; the % refers to the signal ratio; further: on the % scale 0 is the no-effect control and ±100 the full control effect
#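 Read-out is the ratio of GFP to DsRed2 object intensity, acquired by 488 nm laser-scanning cytometry on HeLa lamin A-EGFP minigene reporter cells. Compound incubation 48 hrs at 37 °C in Opti-MEM with 2% FBS; DMSO 0.5% final.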
# The depositor's hits bear a star; ? = inconclusive; nt = no result given; [ ] = remark or other dose. Unless noted, the call rests on the fitted dose curve; in most records, active means well fitted curve in the direction sought with a large enough effect; inconclusive means small, poorly fitted or top-dose-only effect, or another doubt; inactive means no such curve, though single readings can be large; an effect the other way counts as inactive or inconclusive. Potency means the concentration at half of the fitted maximal effect.
SMILES,HttQ103 aggreg,HPGD block,ALDH1A1 inh,HTT cytoprotect,LMNA splice mod
CCC(=O)N1c2ccccc2CC1C(=O)NCCc1ccc(OC)c(OC)c1 (stereo not given),nt,nt,nt,nt,1%[46 µM]
CCOc1ccc(-c2nn[nH]n2)cc1,-11%,-14%,18%,-25%,8%
Cc1nc([N+](=O)[O-])c(Br)n1CC(=O)c1cccc([N+](=O)[O-])c1,?,nt,25µM*,-60%[10 µM],-2%[9.22 µM]
CCOc1cccc(NC(=O)Cc2cccs2)c1,-13%,-15%,-3%,-5%,16%
CCN(CC)S(=O)(=O)c1ccc2nnn(OCC(=O)Nc3cccc(C#N)c3)c2c1,?,-7%,14µM*,4%,4%
COc1cc(/C=N/NC(=O)c2ccccc2Cl)ccc1Oc1ccc([N+](=O)[O-])cn1,-19%,nt,-1%,-57%,15%[46 µM]
CSCCC(NC(=O)OC(C)(C)C)C(=O)Oc1ccc2c(=O)c(-c3ccc4c(c3)OCCO4)coc2c1 (stereo not given),2%,-16%,25µM*,-79%,?
O=C(CSc1ccc(-c2ccccn2)nn1)N1CCc2ccccc21,?,nt,18µM*,-66%,?
Cc1[nH]nc(SCC(=O)N2CCCCC2)c1[N+](=O)[O-],0%,28µM*,?,-9%,4%
Nc1ccc(O)c(C(=O)O)c1,4%,11µM*,?,23%,?
CCn1c(SCc2nc3sc(C(=O)O)c(C)c3c(=O)[nH]2)nc2ccccc21,5%,16µM*,?,13%,-2%
COc1cccc(-c2oc3ccccc3c(=O)c2O)c1,nt,?,-11%,1%[1.9 µM],nt
CC(=O)c1sc(-c2ccccc2)cc1N,-3%[9.22 µM],nt,-8%,-3%[10 µM],?
CCOC(=O)C1OC1C(=O)NC(CC(C)C)C(=O)NCCC(C)C (stereo not given),nt,nt,1%,-4%,nt
O=C(Nc1nc(-c2ccc(F)cc2)cs1)c1cnccn1,10µM*,-2%,6%,1%[10 µM],-3%
O=C(NC(=S)N1CCN(c2ccc(Cl)cc2[N+](=O)[O-])CC1)c1cccs1,-5%,-27%,7.9µM*,4%[10 µM],?
Cc1nc(SCC(=O)NCc2ccccc2)c2oc3ccccc3c2n1,-16%,-1%,2%,-10%,-10%
Cc1ccc(S(=O)(=O)Nc2ccc(S(=O)(=O)Nc3ncccn3)cc2)cc1,8%[9.22 µM],1%,?,1%,1%
CCCCn1cnc2c(c1=O)c1nc3ccccc3nc1n2Cc1ccc2c(c1)OCO2,-33%[9.22 µM],nt,?,-17%[10 µM],nt
NC(=O)COC(=O)c1cc([N+](=O)[O-])ccc1NCCO,7%[9.22 µM],nt,20µM*,2%[10 µM],nt
O=C(Nc1ccc(Cl)c([N+](=O)[O-])c1)C(NCCCO)c1ccccc1 (stereo not given),16%,-3%,0.71µM*,18%[10 µM],1%
N#Cc1c(/N=C\c2ccc(O)c([N+](=O)[O-])c2)sc2c1CCCC2,-21%,nt,2.5µM*,-24%,nt
CCN(CC)C(=S)SC1CCCCN(C(=O)c2ccccc2)C1=O (stereo not given),-2%[9.22 µM],nt,?,-3%[10 µM],nt
Cc1ccc(S(=O)(=O)Nc2ccccc2-c2ccccc2NS(=O)(=O)c2ccc(C)cc2)cc1,-17%,-15%,-5%,-5%,?
COc1cc2c(cc1OC)C(c1c[nH]c3ccccc13)NCC2 (stereo not given),nt,-4%,2%,?,nt
SMILES,HttQ103 aggreg,HPGD block,ALDH1A1 inh,HTT cytoprotect,LMNA splice mod
Cc1oc2cc3c(C(=O)N4CCCCC4)c(C)oc3cc2c1C(=O)N1CCCCC1,4%,4.5µM*,?,5%,?
CCOC(=O)Cn1c(=O)n(Cc2ccco2)c(=O)c2ccc(C(=O)NCCc3ccccc3)cc21,-7%,-12%,4µM*,-25%,9%
O=C(COc1ccccc1F)OCc1cc(=O)n2nc(C3CC3)sc2n1,nt,nt,nt,nt,4%[46 µM]
Cc1ccc(NC(=O)C(Nc2cccc(C)c2)c2ccccc2)cc1 (stereo not given),-13%,-13%,28µM*,9%[10 µM],?
c1ccc2c(c1)OCC(c1nn3c(Cn4nnc5ccccc54)nnc3s1)O2 (stereo not given),-30%,10µM*,11µM*,-4%[10 µM],-22%
COc1ccc(Oc2nnnn2-c2ccccc2)cc1,-1%,-7%,7.9µM*,3%[10 µM],-6%
Cc1ccc(CNc2ncnc3c2c(-c2ccccc2)cn3-c2cccc(Cl)c2)cc1,nt,nt,nt,nt,-16%[46 µM]
COc1ccc(C)cc1S(=O)(=O)N(C)CC(=O)N1CCN(c2ccccc2)CC1,nt,nt,3%,nt,13%[46 µM]
COc1ccccc1CNC(=O)CCS(=O)(=O)c1cccc2nonc12,-3%[9.22 µM],-14%,18µM*,-7%,-7%
Cc1nnc(SCc2cc([N+](=O)[O-])cc3c2OCOC3)[nH]c1=O,-3%[9.22 µM],nt,?,-2%[10 µM],nt
Cc1cccc(Nc2ncnc3ccc(Br)cc23)c1,-44%[9.22 µM],nt,-1%,-2%,4%[46 µM]
COc1cc2c(cc1OC)C(=S)NC1(CCCC1)C2,-8%,nt,?,-18%,-13%[46 µM]
OCCC1CN(CCCn2cccn2)CCN1Cc1ccccc1 (stereo not given),9%[9.22 µM],nt,-8%,8%[10 µM],2%[46 µM]
CCOCCCNC(=O)c1ccc(N2CCOCC2)c(NS(=O)(=O)c2ccc(OC)cc2)c1,0%,nt,2.5µM*,-35%,nt
CC(C)(C)C(=O)[C@@H]1[C@@H]2C(=O)N(Cc3ccccc3)C(=O)[C@@H]2[C@H]2c3ccccc3C=CN12,9%[9.22 µM],-15%,?,1%,?
CC(C)c1nnc(NC(=O)C2c3ccccc3Oc3ccccc32)s1,-20%,-7%,?,-15%,-29%
Cc1ccccc1C(=O)NCc1ccc2c(c1)CCN2C(=O)c1ccccc1,nt,nt,nt,nt,8%[46 µM]
O=C(N/N=C/c1c(O)ccc2ccccc12)c1cccc(C(F)(F)F)c1,4µM*,?,-14%,nt,?
CCOC(=O)C1(C)C=C(Nc2ccc(OC)cc2)C(=O)N1c1ccc(OC)cc1 (stereo not given),26%,?,2.8µM*,-13%[10 µM],-11%
O=C(O)c1cccc(NS(=O)(=O)c2ccc(C3CCCCC3)cc2)c1,nt,nt,16%,nt,17%[46 µM]
O=C(O)c1ccc(N2Cc3ccccc3C2)cc1O,0%,16µM*,28µM*,0%,4%
Cn1ccnc1SCC(=O)Nc1cc(S(=O)(=O)N2CCOCC2)ccc1Cl,-12%,-5%,-8%,nt,?
O=C(c1ccccc1)N1CCc2ccccc21,15%,28µM*,?,15%,-4%
OC1(c2ccc(F)cc2)CCN(Cc2nnnn2Cc2cccs2)CC1,12%,-4%,4.5µM*,6%,4%
Cc1ccccc1CSCC(=O)N1CCN(c2ccccc2)CC1,1%,-7%,1%,nt,?
COCCN=C1NN=C(c2cc(C)n(CC3CCCO3)c2C)CS1 (stereo not given),10%,nt,?,-11%,-12%[46 µM]
CC(C)(C)c1ccc(C(=O)NC(=S)Nc2ccc(N3CCOCC3)cc2)cc1,2%,-5%,10µM*,2%[10 µM],?
S=C(Nc1ccccc1)Nc1ccccc1-n1cccc1,29%[9.22 µM],nt,-11%,18%[10 µM],nt
